# Test results reported in PMC7862700, “An all-to-all approach to the identification of sequence-specific readers for epigenetic DNA modifications on cytosine”.
# How the values were obtained:
# Assay in all cases: DAPPL (digital affinity profiling via proximity ligation, sequencing); 10 mM Tris-HCl pH 7.5, 50 mM NaCl, 1 mM DTT, 4% glycerol, room temperature, 30 min; GST-TFs on glutathione beads, 16-mer random dsDNA library, 0.1% formaldehyde crosslink after washing; high values mean tight binding
# Conditions in all cases: protein: recombinant; tags: N-terminal GST; dsDNA, one strand shown
# [1] = target: T1, ETV3 (Homo sapiens, UniProt P41162-2 1-143)
# T1 sequence: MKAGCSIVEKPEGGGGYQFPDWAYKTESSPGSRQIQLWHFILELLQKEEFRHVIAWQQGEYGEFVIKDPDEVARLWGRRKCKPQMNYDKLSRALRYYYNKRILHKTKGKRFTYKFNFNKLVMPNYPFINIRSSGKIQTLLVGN
# In short: (§1)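 The binding signal reported is, for every hexamer, its read frequency for a factor over its read frequency for the tag-only sample. Reads came from pools of yeast-expressed, GST-fused human transcription factors on glutathione beads, barcoded with DNA and mixed with that sample, which were incubated with 200 nmole of a random double-stranded 16-mer DNA library in Tris/NaCl/DTT/glycerol buffer at room temperature for 30 min. After washing, the pools were crosslinked with 0.1% formaldehyde, proximity-ligated with BsaI/T4 ligase for 1 h at 37 °C, PCR-amplified and sequenced on an Illumina NextSeq500.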
# [2] = target: T2, ELK3 (Homo sapiens, UniProt P41970 1-407)
# T2 sequence: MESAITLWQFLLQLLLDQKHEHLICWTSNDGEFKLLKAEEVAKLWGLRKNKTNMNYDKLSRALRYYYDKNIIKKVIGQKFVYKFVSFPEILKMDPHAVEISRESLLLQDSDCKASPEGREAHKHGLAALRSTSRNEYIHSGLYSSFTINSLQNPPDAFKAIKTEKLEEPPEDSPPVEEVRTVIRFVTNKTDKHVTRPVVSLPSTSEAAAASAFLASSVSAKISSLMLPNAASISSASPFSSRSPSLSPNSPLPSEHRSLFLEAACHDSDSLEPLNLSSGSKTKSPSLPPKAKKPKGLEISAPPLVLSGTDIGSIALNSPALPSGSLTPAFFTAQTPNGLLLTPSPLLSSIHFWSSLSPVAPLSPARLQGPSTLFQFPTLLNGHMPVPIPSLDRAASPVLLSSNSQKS
# In short: as §1
# [3] = target: T3, ELF3 (Homo sapiens, UniProt P78545 1-371)
# T3 sequence: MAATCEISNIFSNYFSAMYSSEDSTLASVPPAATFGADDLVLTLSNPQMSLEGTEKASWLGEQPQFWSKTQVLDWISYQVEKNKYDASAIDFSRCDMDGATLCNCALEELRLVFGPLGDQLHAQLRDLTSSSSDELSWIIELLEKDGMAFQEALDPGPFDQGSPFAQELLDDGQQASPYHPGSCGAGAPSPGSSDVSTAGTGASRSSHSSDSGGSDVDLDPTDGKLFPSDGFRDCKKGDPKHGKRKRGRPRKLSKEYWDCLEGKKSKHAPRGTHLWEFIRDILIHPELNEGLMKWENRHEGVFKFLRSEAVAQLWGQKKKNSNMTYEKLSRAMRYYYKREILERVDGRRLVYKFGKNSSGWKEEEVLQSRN
# In short: as §1
# [4] = target: T4, EHF (Homo sapiens, UniProt Q9NZC4 1-300)
# T4 sequence: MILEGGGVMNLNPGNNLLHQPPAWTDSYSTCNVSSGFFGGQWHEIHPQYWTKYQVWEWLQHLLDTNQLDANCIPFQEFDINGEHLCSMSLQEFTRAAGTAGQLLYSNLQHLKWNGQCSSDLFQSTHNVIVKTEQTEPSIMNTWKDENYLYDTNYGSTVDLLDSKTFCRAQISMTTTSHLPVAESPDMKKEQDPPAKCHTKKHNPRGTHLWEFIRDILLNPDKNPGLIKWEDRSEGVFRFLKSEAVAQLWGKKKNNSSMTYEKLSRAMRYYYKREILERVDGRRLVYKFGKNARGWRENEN
# In short: as §1
# [5] = target: T5, GABPA (Homo sapiens, UniProt Q06546 1-454)
# T5 sequence: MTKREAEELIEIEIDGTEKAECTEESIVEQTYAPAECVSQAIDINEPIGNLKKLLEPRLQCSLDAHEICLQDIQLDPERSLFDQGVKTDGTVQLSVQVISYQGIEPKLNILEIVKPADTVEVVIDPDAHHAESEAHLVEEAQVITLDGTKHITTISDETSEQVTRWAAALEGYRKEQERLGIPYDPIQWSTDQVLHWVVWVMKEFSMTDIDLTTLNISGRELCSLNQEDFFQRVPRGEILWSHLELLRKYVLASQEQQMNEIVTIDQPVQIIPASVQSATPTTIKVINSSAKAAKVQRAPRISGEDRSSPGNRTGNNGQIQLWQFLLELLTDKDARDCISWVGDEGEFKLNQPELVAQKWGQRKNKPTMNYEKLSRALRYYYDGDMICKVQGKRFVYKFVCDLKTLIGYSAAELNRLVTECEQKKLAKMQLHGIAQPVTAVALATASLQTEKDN
# In short: as §1
# [6] = target: SPIB (Homo sapiens, UniProt Q01892 1-262)
# In short: as §1
# [7] = target: CRX (Homo sapiens, UniProt O43186 1-299)
# In short: as §1
# [8] = target: T6, ETV7 (Homo sapiens, UniProt Q9Y603 1-341)
# T6 sequence: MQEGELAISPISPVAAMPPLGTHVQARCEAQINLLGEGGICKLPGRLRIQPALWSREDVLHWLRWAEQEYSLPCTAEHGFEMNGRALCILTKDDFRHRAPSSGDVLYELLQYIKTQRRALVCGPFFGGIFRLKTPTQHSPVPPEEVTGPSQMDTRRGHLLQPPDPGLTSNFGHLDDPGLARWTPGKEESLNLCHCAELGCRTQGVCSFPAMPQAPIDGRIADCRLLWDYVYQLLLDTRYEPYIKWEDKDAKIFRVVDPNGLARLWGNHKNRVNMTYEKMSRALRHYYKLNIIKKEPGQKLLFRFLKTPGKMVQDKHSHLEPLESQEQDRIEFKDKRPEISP
# In short: as §1
# [9] = target: T7, ELF5 (Homo sapiens, UniProt Q9UKW6-2 1-255)
# T7 sequence: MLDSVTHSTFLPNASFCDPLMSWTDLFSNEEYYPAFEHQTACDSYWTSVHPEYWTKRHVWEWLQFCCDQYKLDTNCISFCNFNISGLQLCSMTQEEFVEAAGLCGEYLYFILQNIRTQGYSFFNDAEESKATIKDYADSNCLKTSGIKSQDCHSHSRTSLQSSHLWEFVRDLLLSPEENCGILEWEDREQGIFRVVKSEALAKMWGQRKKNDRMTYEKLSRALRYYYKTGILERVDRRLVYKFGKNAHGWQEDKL
# In short: as §1
# [10] = target: T8, ETV3L (Homo sapiens, UniProt Q6ZN32 1-361)
# T8 sequence: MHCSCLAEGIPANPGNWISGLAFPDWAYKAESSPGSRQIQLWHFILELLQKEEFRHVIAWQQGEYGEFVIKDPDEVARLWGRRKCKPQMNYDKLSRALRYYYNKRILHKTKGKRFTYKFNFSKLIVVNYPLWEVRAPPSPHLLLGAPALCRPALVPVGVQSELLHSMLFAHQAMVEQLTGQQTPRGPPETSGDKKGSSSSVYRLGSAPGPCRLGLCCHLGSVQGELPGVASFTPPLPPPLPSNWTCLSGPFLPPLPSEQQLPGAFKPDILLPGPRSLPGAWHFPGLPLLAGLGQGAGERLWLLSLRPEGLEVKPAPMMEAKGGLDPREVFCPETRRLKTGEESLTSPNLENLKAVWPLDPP
# In short: as §1
# [11] = target: T9, SPDEF (Homo sapiens, UniProt O95238 1-335)
# T9 sequence: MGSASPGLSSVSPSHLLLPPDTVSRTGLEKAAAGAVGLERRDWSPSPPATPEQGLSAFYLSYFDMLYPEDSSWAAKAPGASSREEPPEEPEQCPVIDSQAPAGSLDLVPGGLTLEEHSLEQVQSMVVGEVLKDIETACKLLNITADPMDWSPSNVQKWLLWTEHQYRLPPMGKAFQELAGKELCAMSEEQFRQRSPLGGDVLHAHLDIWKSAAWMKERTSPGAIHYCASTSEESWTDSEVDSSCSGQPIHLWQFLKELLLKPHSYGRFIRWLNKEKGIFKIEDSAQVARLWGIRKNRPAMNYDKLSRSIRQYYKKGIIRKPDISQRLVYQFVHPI
# In short: as §1
# [12] = target: T10, ERF (Homo sapiens, UniProt P50548 1-548)
# T10 sequence: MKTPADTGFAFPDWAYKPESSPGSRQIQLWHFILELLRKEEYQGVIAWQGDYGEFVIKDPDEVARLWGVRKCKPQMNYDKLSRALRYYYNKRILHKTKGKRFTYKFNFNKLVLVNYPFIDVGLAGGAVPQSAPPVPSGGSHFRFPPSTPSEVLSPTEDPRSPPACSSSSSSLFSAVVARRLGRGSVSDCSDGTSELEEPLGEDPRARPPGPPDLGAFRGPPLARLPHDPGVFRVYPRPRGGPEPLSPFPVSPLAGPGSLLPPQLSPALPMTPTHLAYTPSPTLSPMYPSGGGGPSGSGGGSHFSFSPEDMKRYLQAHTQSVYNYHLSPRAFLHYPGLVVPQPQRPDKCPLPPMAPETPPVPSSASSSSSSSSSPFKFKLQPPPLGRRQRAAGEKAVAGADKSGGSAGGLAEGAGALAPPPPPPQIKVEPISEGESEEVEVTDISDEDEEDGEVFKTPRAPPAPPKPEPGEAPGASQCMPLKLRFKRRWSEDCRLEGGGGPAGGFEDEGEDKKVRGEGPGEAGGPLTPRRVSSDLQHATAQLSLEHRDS
# In short: as §1
# Chain of CRX (O43186 whole entry): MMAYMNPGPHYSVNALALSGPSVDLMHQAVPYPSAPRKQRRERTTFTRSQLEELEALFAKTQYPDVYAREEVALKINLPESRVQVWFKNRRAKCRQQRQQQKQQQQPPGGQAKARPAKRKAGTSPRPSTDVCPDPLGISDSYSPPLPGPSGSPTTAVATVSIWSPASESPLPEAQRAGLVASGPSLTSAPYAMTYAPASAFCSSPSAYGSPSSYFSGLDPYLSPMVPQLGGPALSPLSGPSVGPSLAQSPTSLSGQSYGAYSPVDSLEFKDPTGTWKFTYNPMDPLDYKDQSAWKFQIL
# Chain of SPIB (Q01892 whole entry): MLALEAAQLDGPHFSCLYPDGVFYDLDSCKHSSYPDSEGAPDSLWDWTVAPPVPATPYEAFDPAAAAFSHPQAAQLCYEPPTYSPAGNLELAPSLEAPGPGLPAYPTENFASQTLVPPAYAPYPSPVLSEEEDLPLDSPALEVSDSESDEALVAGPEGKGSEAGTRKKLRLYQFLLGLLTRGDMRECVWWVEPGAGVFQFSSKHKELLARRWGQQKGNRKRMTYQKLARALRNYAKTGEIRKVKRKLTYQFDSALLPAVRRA
sequence,measurement,setting,value
GCGGCT,binding signal,[1],"1 fold enrichment (6-mer frequency, TF over GST control)"
AGTTAT,binding signal,[2],"1 fold enrichment (6-mer frequency, TF over GST control)"
same,binding signal,[3],"1.08 fold enrichment (6-mer frequency, TF over GST control)"
CAACAG,binding signal,[4],"1 fold enrichment (6-mer frequency, TF over GST control)"
same,binding signal,[2],"1.01 fold enrichment (6-mer frequency, TF over GST control)"
same,binding signal,[3],"1.03 fold enrichment (6-mer frequency, TF over GST control)"
same,binding signal,[1],"1.02 fold enrichment (6-mer frequency, TF over GST control)"
CCAAAG,binding signal,[5],"1.01 fold enrichment (6-mer frequency, TF over GST control)"
same,binding signal,[6],"1.01 fold enrichment (6-mer frequency, TF over GST control)"
same,binding signal,[7],"1.05 fold enrichment (6-mer frequency, TF over GST control)"
GCATAA,binding signal,[7],"1.15 fold enrichment (6-mer frequency, TF over GST control)"
GATTGG,binding signal,[2],"1.01 fold enrichment (6-mer frequency, TF over GST control)"
same,binding signal,[7],"1.01 fold enrichment (6-mer frequency, TF over GST control)"
GGGATA,binding signal,[7],"1.04 fold enrichment (6-mer frequency, TF over GST control)"
AAGCCG,binding signal,[7],"1.42 fold enrichment (6-mer frequency, TF over GST control)"
same,binding signal,[8],"1.05 fold enrichment (6-mer frequency, TF over GST control)"
TAGAGG,binding signal,[7],"1.02 fold enrichment (6-mer frequency, TF over GST control)"
ACAAGG,binding signal,[4],"1.04 fold enrichment (6-mer frequency, TF over GST control)"
same,binding signal,[2],"1.02 fold enrichment (6-mer frequency, TF over GST control)"
same,binding signal,[3],"1.09 fold enrichment (6-mer frequency, TF over GST control)"
same,binding signal,[9],"1.14 fold enrichment (6-mer frequency, TF over GST control)"
TGACAG,binding signal,[3],"1.09 fold enrichment (6-mer frequency, TF over GST control)"
same,binding signal,[10],"1 fold enrichment (6-mer frequency, TF over GST control)"
GGATTG,binding signal,[7],"1.12 fold enrichment (6-mer frequency, TF over GST control)"
TAGCCG,binding signal,[7],"1.05 fold enrichment (6-mer frequency, TF over GST control)"
ACCGGT,binding signal,[3],"1.01 fold enrichment (6-mer frequency, TF over GST control)"
same,binding signal,[11],"1.02 fold enrichment (6-mer frequency, TF over GST control)"
GCGTAA,binding signal,[7],"1.03 fold enrichment (6-mer frequency, TF over GST control)"
GAGCTA,binding signal,[4],"1 fold enrichment (6-mer frequency, TF over GST control)"
same,binding signal,[3],"1.02 fold enrichment (6-mer frequency, TF over GST control)"
GATCAG,binding signal,[7],"1.08 fold enrichment (6-mer frequency, TF over GST control)"
TATCGG,binding signal,[7],"1.1 fold enrichment (6-mer frequency, TF over GST control)"
GTTTAG,binding signal,[7],"1 fold enrichment (6-mer frequency, TF over GST control)"
AGCTTG,binding signal,[5],"1.02 fold enrichment (6-mer frequency, TF over GST control)"
same,binding signal,[7],"1.04 fold enrichment (6-mer frequency, TF over GST control)"
TACGGG,binding signal,[3],"1.01 fold enrichment (6-mer frequency, TF over GST control)"
same,binding signal,[12],"1.08 fold enrichment (6-mer frequency, TF over GST control)"
